Screening data (PubChem BioAssay)
Sampled rows, rich in hits. Any-hit rate of the full collection: about 3.3%.
esBAF inh – SWI/SNF esBAF complex inhibition; mouse ES cells, Bmi1-luciferase knock-in reporter, 24 h; 100% = twice the neutral-well signal; reporter increase, % at 12.5 µM; 2% of 350,000 active; in the data active = activation above about 40%; inconclusive = no clear call, values can overlap the other calls;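 note: a rise in the Bmi1 reporter signal indicates esBAF inhibition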
C2C12 statin – suppressors of simvastatin-induced myotoxicity in C2C12 myotubes | ATP luminescence, 48 h; scaled: DMSO 0, geranylgeraniol control 100 | rescue of ATP level, % at 7.49 µM | 0.78% of 330,000 active | AID 602340;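 active = mean ATP rescue above about 67%, or every replicate alone reaching that limit, limit read from the data, passing the limit was not always enough; inconclusive = no clear call, values can overlap the other calls; inactive = mean under the limit and some replicate under it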;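 note: myotubes were challenged with 10 µM simvastatin during compound exposure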
Wnt bcat act – activates Wnt/beta-catenin signaling in a reporter cell assay. activation, % at 9.35 µM. activator, plate reader. 1.2% of 300,000 active; in the data active = activation above about 30%, passing the limit was not always enough; inconclusive = no clear call, values can overlap the other calls
MITF act – increases MITF-driven TRPM1 promoter luciferase signal; SK-MEL-5 TRPM1-promoter luciferase, 24 h; % of positive control, neutral wells = 0; activation, % at 12.5 µM; 0.75% of 300,000 active; AID 588334;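 active = mean activation of at least 80% with every replicate also reaching 80%; inconclusive = mean reaches 80% but some replicate falls short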
FXN GAA850 act – activators of GAA850 frataxin (FXN) promoter. HEK293 lucGAA850 FXN promoter luciferase reporter, 24 h; percent of 10 µM SAHA response. activation, % at 6 µM. 0.56% of 360,000 active. AID 540364;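 active = activation above the average of all compounds screened plus 3 SD, cutoff fixed separately per campaign, cut at about 7.5% in these data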
Of the large screens only hits and unclear results are named; the others gave an inactive call.

COc1ccc(C(=O)Nc2cnc(NC(=O)c3cccs3)cc2C)cc1	esBAF inh 47
Cc1c(C(=O)NCc2ccccn2)oc2ccccc12	none (no result: Wnt bcat act)
CCS/C(N)=N/N=C/c1cc(C)ccc1O	none (no result: esBAF inh, C2C12 statin, Wnt bcat act)
COCCC1CCCCN1C(=O)c1ccc2nc(Cc3ccccc3F)oc2c1 (stereo not given)	MITF act 134 (no result: esBAF inh, C2C12 statin)
Cc1ccc(N2C(=O)c3ccccc3NC2(C(=O)O)c2ccccc2)cc1Cl (stereo not given)	esBAF inh 60.0, Wnt bcat act 56.5
CCN(CCCNC(=O)C1CCC(=O)N1C(C)C)c1cccc(C)c1 (stereo not given)	C2C12 statin 125.9 (no result: Wnt bcat act)
COc1ccc(S(=O)(=O)N(C)C[C@H]2Oc3c(NC(=O)NC(C)C)cccc3C(=O)N([C@H](C)CO)C[C@H]2C)cc1	none (no result: C2C12 statin, Wnt bcat act, MITF act, FXN GAA850 act)
COc1ccc(C(=O)C(OC(=O)c2ccccc2)c2ccccc2)cc1 (stereo not given)	esBAF inh 84 (no result: MITF act)
NC(=O)CC[C@@H]1NC(=O)[C@H](CO)NC(=O)c2cc([N+](=O)[O-])cc(I)c2OCC[C@@H](C(N)=O)NC1=O	C2C12 statin 106.3
COc1cc(C(=S)N2CCCC2)ccc1OCc1ccc(C)cc1	esBAF inh 46.6
COc1ccc(C(=S)NC2CCCCC2)cc1	esBAF inh 49.7 (no result: Wnt bcat act)
Nn1c(SCc2c(F)cccc2F)nnc1-c1ccccn1	esBAF inh inconclusive, Wnt bcat act 43.0 (no result: MITF act)
CC1(C)CC(=O)c2cnc(NC(=O)CCc3ccccc3)nc2C1	C2C12 statin 93
COc1cc(OC)cc(C(=O)c2c(C)c(C#N)c3ccccn23)c1	none (no result: MITF act)
CCCC#Cc1cnc2c(c1)C(=O)N([C@@H](C)CO)C[C@@H](C)[C@H](CN(C)Cc1ccccc1F)O2	none (no result: Wnt bcat act, MITF act, FXN GAA850 act)
CC(C)CN(CCOc1cccc(N2C(=O)C3=C(CCCC3)C2=O)c1)CC(C)C	Wnt bcat act 42 (no result: esBAF inh, C2C12 statin)
CCN(CC(=O)Nc1ccc2c(c1)OCCO2)C(=O)c1ccc(Cl)cc1Cl	esBAF inh 71, MITF act 109
CCOc1ccc(NC(=O)c2ccncc2)cc1	none (no result: esBAF inh, C2C12 statin, Wnt bcat act)
O=C(C[C@@H]1CC[C@@H]2[C@H](COC[C@H](O)CN2CCc2ccccc2)O1)N1CCC(Cc2ccccc2)CC1	none (no result: Wnt bcat act, MITF act, FXN GAA850 act)
CCOc1cc(C(=O)Nc2ccc(C)cc2C)ccc1OCC(=O)N1CCCCC1	none (no result: esBAF inh, C2C12 statin)
O=C(NC1CCCCC1)c1ccc2ccccc2c1	esBAF inh 55.7, Wnt bcat act 49.3 (no result: MITF act)
COc1ccc2c(c1OC)C(=O)N(c1ccccn1)C2	C2C12 statin 100.7 (no result: Wnt bcat act)
CC1(C)CC(=O)c2sc(NC(=O)c3cccs3)nc2C1	none (no result: esBAF inh, C2C12 statin, Wnt bcat act)
CCC(=O)N[C@H]1CC[C@H](CCn2cc(CN(C)C)nn2)O[C@@H]1CO	none (no result: Wnt bcat act, MITF act, FXN GAA850 act)
COc1ccc(C(=O)/C(=C/N(C)C)S(=O)(=O)c2ccccc2)cc1	MITF act 94 (no result: esBAF inh, C2C12 statin)
O=C(CC(SCCO)c1ccc(F)cc1)c1ccco1 (stereo not given)	none (no result: Wnt bcat act)
COc1ccc(S(=O)(=O)N2CCOCC2)cc1NC(=O)CSc1ncccn1	C2C12 statin 109.5 (no result: esBAF inh)
CCc1ccc(CC(=S)N2CCOCC2)cc1	none
CCC(C)c1ccc(NC(=O)C2CC3CCC2C3)cc1 (stereo not given)	none (no result: esBAF inh, C2C12 statin, MITF act)
CCCCCn1c(N2CCC(C(N)=O)CC2)nc2c1c(=O)[nH]c(=O)n2C	C2C12 statin 107
Cc1c(C(=O)NC(=S)NCC(C)C)oc2ccccc12	MITF act 90 (no result: esBAF inh, C2C12 statin)
Cc1nn(-c2ccccc2)c(C)c1Cc1ccc(O)cc1	esBAF inh 88
CN(C)/C=N/c1sc2c(c1C#N)CCC2	none
COC(=O)c1cccc(OCC(O)Cn2ccnc2)c1 (stereo not given)	C2C12 statin 109.3
c1ccc2c(c1)NC1(CCCCC1)n1c-2nc2ccccc21	none (no result: C2C12 statin)
CCCC(=O)Nc1ccc2c(c1)C(=O)N(C)[C@@H]1CC[C@@H](CC(=O)Nc3ccccc3)O[C@H]1CO2	none (no result: Wnt bcat act, MITF act, FXN GAA850 act)
CC(=O)Nc1ccccc1OCc1nnc(-c2ccc(Cl)cc2)o1	esBAF inh 65.7
Cc1nc(-c2ccccc2)sc1C(=O)/C=C/c1ccc(Cl)cc1	none (no result: Wnt bcat act)
COCC(=O)N(C)C[C@H]1Oc2ncc(-c3ccc(C#N)cc3)cc2C(=O)N([C@H](C)CO)C[C@@H]1C	none (no result: Wnt bcat act, MITF act, FXN GAA850 act)
O=C(COc1ccc(Cl)cc1)NCc1nnc(SCC(=O)NC2CCCCC2)o1	none
Clc1ccc(CSc2ncnc3c2ncn3C2CCCCO2)cc1 (stereo not given)	none
